# Source: PubChem BioAssay AID2537 (National Center for Advancing Translational Sciences (NCATS), 2010)
# Inconclusive results are not listed. Where a call stands in place of a potency, no number is given. The source made the active and inactive calls. Calls follow the shape of the dose curve; as a rule, active = well fitted inhibition curve with a large enough effect; inconclusive = small, poorly fitted or top-dose-only effect; inactive = no such curve, though single readings can be large or run the other way.
# Molecular target: Polyunsaturated fatty acid lipoxygenase ALOX15B (Homo sapiens) (UniProt O15296)
# Sequence (O15296 whole entry, looked up): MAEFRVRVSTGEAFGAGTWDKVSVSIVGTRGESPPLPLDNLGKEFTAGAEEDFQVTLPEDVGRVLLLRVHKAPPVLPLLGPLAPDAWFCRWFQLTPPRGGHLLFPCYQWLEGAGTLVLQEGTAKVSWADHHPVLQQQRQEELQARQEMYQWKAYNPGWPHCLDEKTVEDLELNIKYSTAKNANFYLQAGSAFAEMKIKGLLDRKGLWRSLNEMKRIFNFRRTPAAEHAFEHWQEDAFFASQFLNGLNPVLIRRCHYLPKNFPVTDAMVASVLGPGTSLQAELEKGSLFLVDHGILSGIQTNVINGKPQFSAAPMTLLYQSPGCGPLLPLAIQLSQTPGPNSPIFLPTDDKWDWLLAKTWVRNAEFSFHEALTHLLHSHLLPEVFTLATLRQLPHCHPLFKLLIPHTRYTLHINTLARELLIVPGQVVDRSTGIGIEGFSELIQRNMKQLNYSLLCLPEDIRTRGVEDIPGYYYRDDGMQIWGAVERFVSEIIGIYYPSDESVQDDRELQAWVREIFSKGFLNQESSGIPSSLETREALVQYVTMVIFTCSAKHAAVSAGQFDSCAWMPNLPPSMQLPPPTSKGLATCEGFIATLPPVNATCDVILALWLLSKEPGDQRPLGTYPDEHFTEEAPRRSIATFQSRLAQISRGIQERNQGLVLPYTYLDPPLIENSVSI
# Assay: Confirmation qHTS Assay for Inhibitors of 15-hLO-2 (15-human lipoxygenase 2)
# Settings: purified 15hLO-2, xylenol orange hydroperoxide absorbance; series mostly up to 57.1 µM
# Method: Human lipoxygenase 15hLO-2 is a member of the closely related lipoxygenase family of enzymes which catalyze the site-specific oxidation of arachidonic acid to various hormone precursor molecules and as such is a candidate for drug development in a variety of disease areas, such as cancer and inflammation. Inhibition of 15hLO-2 activity was screened by utilizing arachidonic acid as a substrate. The extent of hydroperoxide product formation was measured by a secondary chromogenic reaction in which xylenol orange (XO, Sigma-Aldrich, cat. number 39,818-7) reacts with the ferric ions produced from the reaction between the hydroperoxide and ferrous ions. The Fe(III)-XO complex is characterized with red-shifted absorbance at 560 nm. A purified preparation of human 15hLO-2 was supplied by Professor Ted Holman, University of California, Santa Cruz. NIH Molecular Libraries Screening Centers Network [MLSCN] NIH Chemical Genomics Center [NCGC] MLSCN Grant: MH081283-01A1 PI Name: Holman, T.R., University of California, Santa Cruz
# Assay Protocol: Buffer: 25 mM Hepes pH 7.5, 0.01% Triton X-100. Reagents/Controls: Buffer in columns 3 and 4 as negative control (no enzyme). Substrate solution: 45 uM arachidonic acid (Sigma-Aldrich, St. Louis, MO) final concentration dispensed throughout the plate. Enzyme: 50 nM 15hLO-2 final concentration in columns 1, 2, 5-48. Column 1 is neutral (100% activity). Column 2 contained pin-transferred titration of NDGA (nordihidroguaiaretic acid, Sigma-Aldrich, N 5023, top concentration 10 mM in DMSO, then 1:2 dilution in duplicate). (Dilution factor: 23 nL into 4 uL.) Chromogenic detection reagent (divalent iron/xylenol orange, Fe-XO): 200 uM xylenol orange plus 300 uM ferrous ammonium sulfate prepared freshly in 50 mM sulfuric acid. Assay Steps: Three uL of enzyme were dispensed to 1536-well Greiner black clear bottom plates. Compounds and controls (23 nL) were transferred via Kalypsys PinTool. The plates were incubated for 15 min at room temperature, and then 1 uL of substrate solution was added to start the reaction. After room temperature incubation for 90 minutes, 4 uL of Fe-XO solution was added to each well followed by a short spin (1000 rpm, 15 sec) and the plates were then incubated for 30 min. The absorbance at 405 and 573 nm were measured using ViewLux (Perkin-Elmer) High-throughput CCD imager and absorbance protocol settings. The 573-to-405 absorbance ratio was used to compute reaction progress.
row,SMILES,Potency
1,CC1=CC(C)(C)Nc2ccc(OC(=O)CN3C(=O)c4cccc5cccc(c45)C3=O)cc21,12.6 µM (active)
2,O=C(Nc1cccc(F)c1)N1CCCC2(CCN(C(=O)c3ccco3)CC2)C1,inactive
3,CCOC(=O)c1c(NC(=O)CN2CCOCC2)sc2c1CCCC2,inactive
4,CCOc1cc(-c2cc(-c3ccc(N)cc3)nc(N)c2C#N)ccc1O,inactive
5,N=c1c(C(=O)NC2CCCC2)cc2c(=O)n3ccccc3nc2n1C1CCCC1,inactive
6,Cc1ccc(C)c(NC(=S)NNC(=O)c2csc3c2CCC(C)C3)c1 (stereo not given),inactive
7,O=C(Cc1cc(=O)[nH][nH]1)N/N=C/C=C/c1ccccc1,inactive
8,COC(=O)c1ccc(C(=S)N2CCOCC2)cc1,inactive
9,COc1ccccc1CNc1ncncc1-c1ccoc1,inactive
10,c1csc(C2Nc3cccc4cccc(c34)N2)c1,12.6 µM (active)
11,COc1cccc(-c2nccc(NCc3ccccc3OC)n2)c1,inactive
12,O=C(c1ccncc1)N1CCC2(CCCN(Cc3nccs3)C2)CC1,inactive
13,Cc1noc(C)c1-c1nc(N(C)Cc2ccco2)c2ccccc2n1,inactive
14,CCCC(=O)NC(c1ccco1)c1cc(Cl)c2cccnc2c1O (stereo not given),inactive
15,COc1ccc(C(C[N+](=O)[O-])c2c(-c3ccccc3)cc3ccccn23)c(OC)c1 (stereo not given),inactive
16,Nc1cc(-c2ccncc2)c[nH]c1=O,inactive
17,O=C(Nc1nnc(-c2ccccc2)o1)c1ccc(Cl)cc1,inactive
18,COCCSc1ccccc1C(=O)NCc1ccco1,inactive
19,COc1cccc(-c2nc(NC3CCNCC3)c3ccccc3n2)c1,inactive
20,Oc1ccc(CNc2ccccc2)c2cccnc12,inactive

row,SMILES,Potency
1,Cc1ccc(SCCNC(=S)Nc2ccc(C)c(C)c2)cc1,25.1 µM (active)
2,CC1=NOC(=O)/C1=C\c1ccc(-c2cccc(Cl)c2)o1,4.47 µM (active)
3,NC(=O)c1cccc2c3c([nH]c12)CCCC3,inactive
4,COc1ccccc1-n1c(SCC(=O)Nc2ccc(C)cc2)nc(O)cc1=O,inactive
5,O=c1c(-c2ccc3c(c2)OCCO3)coc2cc(O)cc(O)c12,inactive
6,COc1ccc(NC(=O)CSc2nc(O)cc(=O)n2-c2ccccc2OC)cc1,inactive
7,COc1ccc(OC)c(NC(=O)NC2(C(F)(F)F)Oc3ccccc3O2)c1,inactive
8,CN(C)/C=C/C(=O)c1ccc(Cl)cc1,inactive
9,Cc1cc(/C=N/NC(=O)Cn2c3ccccc3c(=O)c3ccccc32)c(C)n1-c1ccccc1,7.08 µM (active)
10,CN(C)CCC(=O)c1ccc(Cl)cc1,inactive
11,Cc1ccc(-c2ccc(/C=C3\C(=O)ON=C3c3ccccc3)o2)c([N+](=O)[O-])c1,3.16 µM (active)
12,Oc1ccc2ccccc2c1CNc1cnc2ccccc2c1,inactive
13,CCC(=O)N(Cc1cc(=O)[nH]c2ccccc12)C1CCCCC1,inactive
14,CCOc1ccc(NS(=O)(=O)c2ccc3[nH]cc(C(=O)N(CC)CC)c(=O)c3c2)cc1,inactive
15,CC(=O)[C@@H]1[C@@H]2C(=O)N(Cc3ccccc3)C(=O)[C@@H]2C2c3ccccc3C=CN21 (stereo not given in full),inactive
16,Cc1c(N/C=C/C(=O)c2cccs2)c(=O)n(-c2ccccc2)n1C,inactive
17,O=C(Nc1nnc(-c2ccco2)s1)C1CCCCC1,1 µM (active)
18,OC1(c2cccc(C(F)(F)F)c2)CCN(c2ncnc3c2[nH]c2ccc(F)cc23)CC1,inactive
19,O=C(C1=C(O)C(=O)N(Cc2ccco2)C1c1cccnc1)c1cc2ccccc2o1 (stereo not given),inactive
20,Cc1cccc(CNc2ncnc3ccc(-c4ccc5c(c4)OCO5)cc23)c1,inactive
